Assay results published in the supplement of paper PMC6555819.

Tests used:
Assay in all cases: PBM binding z-score (relative to random genomic background probes); higher = stronger binding; sequences stand for … in GC…GCGATTGACAGCGTAGAATGAAGG
[1] = tested on: PPARg:RXRa DBDmut IVT, anti-RXR (DBD mutation: RXRa K156A/R161A, NR concentration 270 nM, RXRa partner concentration 90 nM)
How it was run: (§1)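 Regression normalization was applied to scanned fluorescence from custom Agilent 4×180K protein-binding microarrays. Before scanning, arrays were incubated 1 h with ligand-free nuclear receptor dimers, and binding was detected with antibodies against each partner (one per run). Binding z-scores use the random background probes as reference.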

[2] = tested on: PPARg:RXRa IVT, anti-PPARg (NR concentration 270 nM, RXRa partner concentration 90 nM)
How it was run: as §1

[3] = tested on: PPARg DBDmut:RXRa IVT, anti-PPARg (DBD mutation: PPARg1 K132A/R137A, NR concentration 270 nM, RXRa partner concentration 90 nM)
How it was run: as §1

[4] = tested on: PPARg DBDmut IVT, anti-PPARg (DBD mutation: PPARg1 K132A/R137A, NR concentration 270 nM)
How it was run: as §1

[5] = tested on: PPARg homodimer (NR concentration 180 nM)
How it was run: as §1

[6] = tested on: PXR:RXRa (NR concentration 270 nM, RXRa partner concentration 90 nM)
How it was run: as §1

[7] = tested on: PXR homodimer (NR concentration 270 nM)
How it was run: as §1

[8] = tested on: RARa:RXR (NR concentration 270 nM, RXRa partner concentration 90 nM)
How it was run: as §1

[9] = tested on: RARa homodimer (NR concentration 270 nM)
How it was run: as §1

[10] = tested on: RARb:RXRa (NR concentration 270 nM, RXRa partner concentration 90 nM)
How it was run: as §1

Sequence	PBM binding z-score [1]	PBM binding z-score [2]	PBM binding z-score [3]	PBM binding z-score [4]	PBM binding z-score [5]	PBM binding z-score [6]	PBM binding z-score [7]	PBM binding z-score [8]	PBM binding z-score [9]	PBM binding z-score [10]
TCGAGTAGGATACCAATGGGGCATTCAGCTTTCT	1	-0.141	-0.244	-1.29	-1.04	-0.677	-0.988	-1.18	-1.27	-0.402
GCTAGTTGGTCAGTAATAGGTCACACACCGGTCG	1.6	2.79	-0.0555	-0.765	1.88	2.1	0.429	2.93	0.809	2.57
CTGGAAAGGTCGTGCTCAGGTGAGTATACCAAAC	0.634	1.35	-0.0196	0.149	1.33	3.07	-0.203	4.31	-0.374	3.59
AGAATGAGGTTATTAGGATCAGGGAATTGCGGTC	3.64	3.55	0.306	0.466	1.24	1.38	0.752	1.57	1.06	1.53
TGACTGAGGTTATAAGATCAGGGAACGTTGCAAA	-0.568	0.535	-0.045	-0.27	0.479	0.649	-0.0741	1.25	-0.694	1.15
AGAATGAGGTAATTAAGATCAGGGAATTGCGGTC	2.2	1.37	0.265	-0.0371	-0.649	-0.0568	0.153	0.224	-0.15	0.0669
AGAATGAGGTTTTTAAGATCAGGGAATTGCGGTC	0.514	0.257	0.355	-0.0253	-0.582	-0.38	-0.508	-0.216	0.273	0.0304
TCTTGTAGTTCAGCAGGTTAAGAAAGCTGGCCAA	1.37	0.541	-0.927	0.25	0.434	0.887	0.352	1.18	0.277	1.76
CCTACTGGGCCATTCAGAGGTCATGGATCATATG	4.14	4.64	0.856	0.389	2.93	4.92	0.765	5.46	0.962	3.19
CGAACTAGGTCAAGGACAGTCAATCTCCGCACGC	8.01	8.24	1.66	1.8	1.37	1.25	0.00572	2.09	0.256	4.08
TCTGCTAGGTCAACGCTGGTCAGCTAATCTGCTA	4.5	4.5	0.648	0.00924	1.34	2	-1.26	2.35	-1.41	4.16
GCGACTGGGGCATCAGCGGGTTACCATAACTTAA	3.43	2.86	-0.728	-1.07	0.437	-0.0944	-0.517	0.346	-0.439	0.729
GTAACGAGGGCAAAGTTGATAGCATCTGTCGACG	4.16	4.69	0.947	0.296	0.574	1.36	0.402	1.77	0.268	2.36
TCTTGTAGAACAGCAGGTTAAGAAAGCTGGCCAA	1.67	0.554	-0.871	-0.593	-0.509	0.0552	-0.772	-0.0223	-1.16	0.0879
GGAACGAGGGCAAAGTTGATACCATCTGTCGACG	3.89	3.91	0.382	-0.0769	0.593	1.61	0.644	2.09	0.0395	2.42
CCAGACAGGTGAAAGGTAACTCTGTCTGGTACGC	2.33	3.16	0.131	-0.269	0.283	1.16	-0.171	2.16	-0.0874	1.24
CATCCAAGGTCAAGGTCAGTGAAAGAGACTCGAA	3.78	5.22	1.93	0.636	4.53	4.84	1.77	5.12	1.98	5.77
CTCGAAAGGTCGTGCACAGGTGAGTATACCAAAC	0.853	2.21	0.533	0.411	2.02	3.56	0.388	4.46	0.659	4.07
AGTACGAGGGCAATGAGTTGATAGCACGGGTGGC	1.59	1.15	0.233	0.248	0.203	1.32	5.08	0.221	0.00797	2.08
GTACCAAGGTGAATAGGTGGTTGATGAGTAGGCG	1.79	1.93	0.268	-0.307	0.741	-0.428	0.469	-0.021	0.656	1.21
TCTTGTAGATCCAGCAGGTTAAGAAAGCCTGAGT	1.04	-0.258	-0.0441	-0.28	-0.955	0.35	0.226	0.259	-0.051	0.133
TCTTGTAGATCAAAGGTTAAGTAAGCCGAAGCCT	2.31	3.98	0.677	0.732	0.931	2.16	0.0156	3.2	0.12	2.23

Sequence	PBM binding z-score [1]	PBM binding z-score [2]	PBM binding z-score [3]	PBM binding z-score [4]	PBM binding z-score [5]	PBM binding z-score [6]	PBM binding z-score [7]	PBM binding z-score [8]	PBM binding z-score [9]	PBM binding z-score [10]
TCTCGGAGGACACGAAGATCAGAGCTTTCCAGAG	1.06	-0.251	-1.11	-0.408	-0.646	-0.151	-0.592	0.08	-0.514	1.21
GCTCGGAGGACAAGGTCAGAGTTTTGTCCGTAGA	0.207	0.996	-0.873	-1.18	0.43	1.95	0.373	2.23	-0.47	3.46
AGAATGAGGTTATTAAGATCAGTGAATTGCGGTC	3.14	2.61	0.948	0.175	1.22	1.37	0.788	1.35	0.44	1.31
TTACCAAGGTGAAGGTCGCTGATCCCTCTGTAGA	1.76	3.41	-0.525	-0.735	0.05	0.966	-0.523	1.56	-0.643	2.5
CAGACAGGGTCAGCTAGGCCAGAGTAGGGACGGC	0.343	1.7	-0.372	-0.169	1.26	1.72	-0.203	2.83	-0.174	3.84
TTACCATGGTGAGCTGAGGTCGTTGATCCAACTC	-0.23	0.397	-0.517	-0.449	-0.916	1.87	-0.0892	1.14	-0.905	0.272
TCTGCTAGGTCAACGATGGTCAGCTAATCTGCTA	4.23	4.22	0.762	0.898	1.44	1.67	-0.856	2.46	-0.93	4.01
ACTAGTTGGTCAGTTGAGGTCACACACAATTCGG	1.58	2.98	1.37	0.982	3.72	5.67	2.39	4.98	1.56	3.54
CCTACTGGGCCACGAAAGGTCATTGATTCAGTGA	5.99	5.95	0.883	-0.339	4.26	5.45	2.06	5.9	1.7	4
TTACCAGGGTGAAAGGTCGTTGATGCACGCCTTG	2.27	4.77	0.849	0.523	3.33	4.25	0.522	5.93	0.262	2.59
ATCTATAGGTAAAGTTCAGTGAAAGATCGATAGA	1.31	1.74	1.49	1.19	1.41	1.99	1.33	1.21	1.04	2.62
ATCTCTAGGGAACCAAGTTCAGTGAATGCCGAAC	0.604	0.283	0.0886	0.863	0.45	1.24	1.73	0.461	0.0341	0.674
CCTATTAGTTGACCATAAGGGCAGCCGAAGCTCG	0.366	0.178	-0.234	-0.298	1.6	0.00471	0.575	0.385	1.64	1.29
AGACCGAGGGCAATGAGTTGATAGCACGGGTGGC	0.184	0.251	-0.826	-1.67	-1.05	1.23	5.21	-0.109	-0.589	1.79
CTACCAAGGTGAACAAGGACGTTGATTACTATTC	2.52	2.17	0.0703	0.657	0.761	0.356	0.295	0.5	0.187	1.55
CCTTATGGGTCACGAGGTTATAGCACGACGAGCG	6.86	7.13	2.07	2.59	3.76	3.9	0.436	5.4	0.87	4.43
TTACCAAGGTGAAAGTCGTTGATCCCTCTGTAGA	1.87	2.87	0.179	0.266	-0.0514	0.456	-0.651	1.1	-0.221	1.67
TAGCCTAGGTGATGGGCCAGTATACCACGCGAAC	-0.692	0.25	-0.775	-0.847	-0.49	-0.714	-0.807	-0.895	-1.38	-0.281
TTACCAAAGTGAAGGTCGTTGATCCCTCTGTAGA	0.0303	0.266	-1.3	-0.698	0.00936	1.15	0.234	1	-0.568	0.632
ACTATTAGTTGAGACGCGGGCAACCGATAGGTTG	-0.288	-0.175	0.481	0.188	-0.291	-0.299	-0.208	-0.588	-0.0314	0.15
CAAATTAGGTCAAGAGGTCAAAGTCCGCTTCCCG	8.5	8.22	3.42	1.71	8.6	6.49	3.51	8.33	5.28	5.74
TCTTGTAGATCCGCAGGTTAAGAAAGCTGGCCAA	1.29	-0.0295	0.383	-0.621	-0.223	0.161	-1.09	0.597	-0.725	0.136
